Data: PubChem BioAssay (EPA / NIEHS)
Records with an inconclusive call do not appear. Activity calls are given as the source filed them. Rule for the calls: active = hit-call score of the fitted dose curve at least 0.9, where 1 is the maximum; inconclusive = response in the unintended direction; inactive = score below 0.9.

What follows are molecules tested against Oxysterols receptor LXR-beta (Homo sapiens) (UniProt P55055) (assay: ATG_LXRb_TRANS: Attagene TRANS-FACTORIAL HepG2 Assay for human Liver X Receptor beta (LXRb) (AID 2282981)). Conditions: HepG2 Attagene TRANS GAL4-LXRb reporter, mRNA.
Description: ATG_TRANS is a cell-based, multiplexed-readout assay that uses HepG2, a human liver cell line, with measurements taken at 24 hours after chemical dosing in a 24-well plate.ATG_LXRb_TRANS is one of 30 assay component(s) measured or calculated from the ATG_TRANS assay. It is designed to make measurements of mRNA induction, a form of inducible reporter, as detected with fluorescence intensity signals by Reverse transcription polymerase chain reaction (RT-PCR) and Capillary electrophoresis technology.Data from the assay component ATG_LXRb_TRANS was analyzed into 1 assay endpoint. This assay endpoint, ATG_LXRb_TRANS, was analyzed in the positive analysis fitting direction relative to DMSO as the negative control and baseline of activity. Using a type of inducible reporter, measures of mRNA for gain-of-signal activity can be used to understand the reporter gene at the transcription factor-level as they relate to the gene NR1H2. Furthermore, this assay endpoint can be referred to as a primary readout, because this assay has produced multiple assay endpoints where this one serves a reporter gene function. To generalize the intended target to other relatable targets, this assay endpoint is annotated to the nuclear receptor intended target family, where the subfamily is non-steroidal.
Human liver HepG2 cells are transiently transfected with multiple reporter transcription units (MRTUs) in 6-well plates using FuGene 6 reagent (Roche; 3 ml FuGene/1 mg DNA). The MRTU constructs are regulated by a cis-regulating element (promoter). […] A major difference between the CIS and TRANS system is that in CIS activities of endogenous TFs are measured, whereas the TRANS assay evaluates changes in activities of exogenous, chimeric NR-Gal4 proteins. […] At the end of 24 hour incubation, total RNA was isolated using TriZol reagent (Invitrogen). The isolated RNA is then reverse-transcribed using oligo(dT) primer and Mo-MLV reverse transcriptase (Invitrogen) with DNAse I (Ambion) treatment for 30 min. The one-tenth of the produced cDNA was amplified by PCR using Taq DNA polymerase (Invitrogen) and two reporter sequence-specific primers. The PCR products were fluorescently labeled by primer extension with 6-arboxyfluorescein (6-FAM) 5'-labeled reporter sequence-specific primer (2 min at 95 C, 20 s at 68 C and 10 min at 72 C) and these products were digested with 5U of HpaI (New England Biolabs) for 2h at 37 C. The fragments were purified using Qiaquick PCR columns (Qiagen), analyzed on an ABI 3130xL genetic analyzer (Applied Biosystems) with peak positions identified by using a set of X-rhodamine (ROX)-labeled MapMarker1000 molecular weight standards (BioVentures). The raw capillary electrophoresis data was processed using Attagraph software (Attagene).

Oxysterols receptor LXR-beta (Homo sapiens), sequence (P55055 whole entry, looked up, the tested form may be a part): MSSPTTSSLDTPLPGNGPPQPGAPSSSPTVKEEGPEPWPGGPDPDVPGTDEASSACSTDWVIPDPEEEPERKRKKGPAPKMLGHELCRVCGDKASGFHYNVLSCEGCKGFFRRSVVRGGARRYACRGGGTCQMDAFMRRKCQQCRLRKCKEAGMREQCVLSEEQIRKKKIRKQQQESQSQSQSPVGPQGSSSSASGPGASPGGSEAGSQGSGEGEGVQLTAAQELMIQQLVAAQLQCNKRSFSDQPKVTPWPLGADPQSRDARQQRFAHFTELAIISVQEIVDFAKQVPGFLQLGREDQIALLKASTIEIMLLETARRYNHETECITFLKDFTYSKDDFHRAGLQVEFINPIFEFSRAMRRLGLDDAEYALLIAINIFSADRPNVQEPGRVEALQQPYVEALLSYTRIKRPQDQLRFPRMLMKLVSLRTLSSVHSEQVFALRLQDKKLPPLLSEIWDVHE

Row | Structure (SMILES) | outcome | AC50
1 | O=c1n(Cl)c(=O)n(Cl)c(=O)n1Cl | inactive | –
2 | Cc1cnc(C2=NC(C)(C(C)C)C(=O)N2)c(C(=O)O)c1 (stereo not given) | inactive | –
3 | Nc1c(Cl)c(Cl)nc(C(=O)O)c1Cl | inactive | –
4 | N#CN=C1SCCN1Cc1ccc(Cl)nc1 | inactive | –
5 | CCOP(=S)(OCC)Oc1nc(Cl)n(C(C)C)n1 | – | 16.4 µM (active)
6 | CC1(C)C(C(=O)OC(C#N)c2cccc(Oc3ccccc3)c2)C1(C)C (stereo not given) | inactive | –
7 | CC(C)Nc1nc(Cl)nc(NC(C)C)n1 | inactive | –
8 | OC(c1ccc(Cl)cc1)(c1ccc(Cl)cc1)C(Cl)(Cl)Cl | inactive | –
9 | CCCC(=NOCC)C1=C(O)CC(CC(C)SCC)CC1=O (stereo not given) | inactive | –
10 | CCOC(=O)C(C)OC(=O)c1cc(Oc2ccc(C(F)(F)F)cc2Cl)ccc1[N+](=O)[O-] (stereo not given) | inactive | –
11 | O=P(O)(O)CCCl | inactive | –
12 | COP(=S)(OC)SCn1nnc2ccccc2c1=O | inactive | –
13 | COC(=O)c1c(C(F)F)nc(C(F)(F)F)c(C2=NCCS2)c1CC(C)C | inactive | –
14 | CCNC(=O)NC(=O)C(C#N)=NOC | inactive | –
15 | Clc1nc(Cl)nc(Nc2ccccc2Cl)n1 | inactive | –
16 | CC(C)N1C(=O)c2ccccc2NS1(=O)=O | – | 50 µM (active)
17 | CCC(C)n1c(=O)[nH]c(C)c(Br)c1=O (stereo not given) | inactive | –
18 | Clc1cccc(C(Cl)(Cl)Cl)n1 | inactive | –
19 | COP(=O)(OC)O/C(C)=C/C(=O)N(C)C | inactive | –
20 | COP(=S)(OC)Oc1ccc([N+](=O)[O-])c(C)c1 | inactive | –

Row | Structure (SMILES) | outcome | AC50
21 | CC(C)(C)C(=O)C(Oc1ccc(Cl)cc1)n1cncn1 (stereo not given) | inactive | –
22 | COC(=O)N(C(=O)N1CO[C@@]2(C(=O)OC)Cc3cc(Cl)ccc3C2=N1)c1ccc(OC(F)(F)F)cc1 | inactive | –
23 | N#Cc1c(Cl)cccc1Cl | inactive | –
24 | C=CCOC(=O)C(C)(C)OC(=O)c1cc(-n2c(=O)cc(C(F)(F)F)n(C)c2=O)ccc1Cl | inactive | –
25 | CC(C)Oc1cccc(NC(=O)c2ccccc2C(F)(F)F)c1 | inactive | –
26 | CCOP(=O)(OCC)Oc1nc(Cl)c(Cl)cc1Cl | inactive | –
27 | CCCN(CC)CC1COC2(CCC(C(C)(C)C)CC2)O1 (stereo not given) | inactive | –
28 | CO/N=C(/C1=NOCCO1)c1ccccc1Oc1ncnc(Oc2ccccc2Cl)c1F | inactive | –
29 | COCC(=O)N(c1c(C)cccc1C)C(C)C(=O)OC (stereo not given) | inactive | –
30 | CCN(CC)C(=O)C(C)Oc1cccc2ccccc12 (stereo not given) | inactive | –
31 | CC(C)=CC1C(C(=O)OCc2coc(Cc3ccccc3)c2)C1(C)C (stereo not given) | inactive | –
32 | CCNP(=S)(OC)O/C(C)=C/C(=O)OC(C)C (stereo not given) | inactive | –
33 | Nc1c(Cl)c(F)nc(OCC(=O)O)c1Cl | inactive | –
34 | CCN(CC)c1nc(C)cc(OP(=S)(OC)OC)n1 | inactive | –
35 | COCc1cnc(C2=NC(C)(C(C)C)C(=O)N2)c(C(=O)O)c1 (stereo not given) | inactive | –
36 | Cc1ccc(N=CN(C)C=Nc2ccc(C)cc2C)c(C)c1 | inactive | –
37 | O=C1C2CC=CCC2C(=O)N1SC(Cl)(Cl)Cl (stereo not given) | inactive | –
38 | Nc1cnn(-c2ccccc2)c(=O)c1Cl | inactive | –
39 | CN=C=S | inactive | –
40 | CC1(C)CON(Cc2ccccc2Cl)C1=O | inactive | –
